Assay results reported in the supplement of paper PMC6555819.

Legend:
Assay in all cases: PBM binding z-score (relative to random genomic background probes); higher = stronger binding; sequences stand for … in GC…GCGATTGACAGCGTAGAATGAAGG
[1] = test system: FXR:RXRa (NR concentration 270 nM, RXRa partner concentration 90 nM)
Outline: (§1)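 Each nuclear receptor dimer, without ligand, was incubated for 1 h on custom Agilent 4×180K protein-binding microarrays. Binding was detected with antibodies against each partner (one per run), and scanned fluorescence was regression-normalized. The binding z-scores are referenced to random human genomic background probes.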

[2] = test system: LXRa:RXRa (NR concentration 270 nM, RXRa partner concentration 90 nM)
Outline: as §1

[3] = test system: LXRa homodimer (NR concentration 270 nM)
Outline: as §1

[4] = test system: LXRb:RXRa (NR concentration 270 nM, RXRa partner concentration 90 nM)
Outline: as §1

[5] = test system: LXRb homodimer (NR concentration 270 nM)
Outline: as §1

[6] = test system: PPARa:RXRa (NR concentration 270 nM, RXRa partner concentration 90 nM)
Outline: as §1

[7] = test system: PPARg:RXRa (NR concentration 180 nM, RXRa partner concentration 90 nM)
Outline: as §1

[8] = test system: PPARg:RXRa 270nM:90nM, anti-RXR (NR concentration 270 nM, RXRa partner concentration 90 nM)
Outline: as §1

[9] = test system: PPARg:RXRa 30nM:10nM, anti-RXR (NR concentration 30 nM, RXRa partner concentration 10 nM)
Outline: as §1

[10] = test system: PPARg:RXRa 90nM:30nM, anti-RXR (NR concentration 90 nM, RXRa partner concentration 30 nM)
Outline: as §1

Row | Sequence | PBM binding z-score [1] | PBM binding z-score [2] | PBM binding z-score [3] | PBM binding z-score [4] | PBM binding z-score [5] | PBM binding z-score [6] | PBM binding z-score [7] | PBM binding z-score [8] | PBM binding z-score [9] | PBM binding z-score [10]
1 | CGAACTAGGTCCGAACAGGACAGTGAAGGATGAT | -0.542 | -0.905 | -0.619 | -1 | -0.811 | -1.03 | 0.576 | -0.558 | -0.414 | -0.784
2 | ACTCGGAAGACAAAGGTCAGAGCTACGCCAGTGA | 3.29 | 3.7 | 1.47 | 3.28 | 0.387 | 4.48 | 4.43 | 4.75 | 2.83 | 4.83
3 | AATACAGGGTCATTGTAGGCCAGAGTACGCACAG | 7.11 | 6.93 | 3.2 | 5.09 | 1.47 | 5.93 | 6.15 | 5.54 | 2.4 | 4.29
4 | AGAACGAGCGCACGCTGAGTTGATAGCAGAGTAG | -0.57 | -0.901 | -0.709 | -1.02 | -1.26 | -1.16 | 0.302 | -0.706 | -0.622 | -0.45
5 | AAATGTAGGTTAGCTGGGGTCATTCAGACTAGGC | 4.53 | 5.93 | 3.17 | 4.82 | 0.888 | 5.67 | 6.42 | 5.77 | 3.31 | 5.16
6 | CCTCGGAGGACAGAAGATCAGAGCTGTCCGCTTT | -0.222 | -0.485 | -0.602 | -0.91 | -1.2 | -0.456 | -0.0907 | -0.214 | -0.616 | -0.38
7 | CCTTACGGGTCAAGGTTTTAGCACGGGTGGTACG | 4.88 | 3.1 | 0.107 | 2.74 | -0.202 | 4.56 | 4.23 | 4.44 | 1.43 | 3.33
8 | CTACCAAGGTGAACAAGGTCGATGATTACTATTC | 0.946 | 0.835 | 0.167 | 1.18 | -0.531 | 2.13 | 1.2 | 0.941 | 0.12 | 0.353
9 | GGAACGACGGCAAGTTGATAGCAGAGTTTGATGG | -0.255 | -0.528 | -0.627 | -0.839 | -0.999 | -0.669 | 0.538 | -0.859 | -0.288 | -0.679
10 | CCGACCGGGGCAAAGGTTACCATACTCAGTACGA | 2.32 | 2.1 | 0.433 | 2.47 | -1.02 | 4.89 | 8.71 | 7.68 | 6.28 | 7.92
11 | AGAACGAGGGCACGCTGAGCTGATAGCAGAGTAG | 0.647 | 0.277 | -0.751 | -0.0518 | -0.909 | 1.98 | 1.91 | 1.81 | 0.448 | 0.908
12 | GCGACTGGGGCAAAGCAGGTTATCATAAGGTTGG | 0.502 | 0.29 | -0.027 | 0.318 | -0.831 | 1.41 | 1.29 | 1.17 | -0.476 | 0.229
13 | CCTGCTAGGTCATGGTCAGCTCATCTACAGTATG | 3.3 | 2.63 | 0.179 | 1.95 | 0.157 | 3.42 | 2.25 | 2.85 | 0.448 | 1.72
14 | TAGCCTGGGTCATGGGCCAGTATACCACGCGAAC | 3.85 | 2.34 | -0.426 | 2.04 | -0.671 | 4.14 | 4.11 | 3.94 | 1.09 | 2.53
15 | TCTTGTAGATCAACAGGAGGTTCAGAAAGATCGA | 0.027 | -0.0973 | -0.476 | -0.000896 | -0.414 | 0.453 | -0.062 | 1.25 | 2.65 | 2.18
16 | TCTATTAGTTGAAGGCCAACCGACGAGTCCGTTT | 0.871 | 1.16 | 0.259 | 0.921 | 0.342 | 1.28 | 0.257 | 2.32 | 4.11 | 2.96
17 | TCTGCTAGGTCAATGATGGTCAGCTAATCTGCTA | 2.48 | 2.82 | -0.0629 | 1.38 | -0.0652 | 2.69 | 1.53 | 2.35 | 1.77 | 2.05
18 | GGAACCAGGGCAAGTTGATAGCAGAGTTTGATGG | 1.5 | 0.969 | 0.225 | 0.866 | 0.488 | 1.54 | 1.17 | 0.853 | -0.119 | 0.257
19 | TCAATGAGGTTAAAGATCAGGGAACGTGGCGTCG | 3.28 | 2.48 | -0.228 | 1.66 | 0.0519 | 4.25 | 5.03 | 5.65 | 5.03 | 5.65
20 | TCATATAGGTAATACCGGTGAAAGTCGGCATCTA | 0.519 | 0.637 | 0.169 | 0.726 | 0.0983 | 1.44 | 0.698 | 2.2 | 4.02 | 3.31
21 | ATCTCTAGGTAAAAGTTCAGTGTATCCCGAGGAT | 0.805 | 1.47 | 1.82 | 1.14 | 0.968 | 4.08 | 7.71 | 8.23 | 7.05 | 9.47
22 | ATCTCTAGGTAAAGTACAGTGAAAGATCGATAGA | 0.412 | 0.617 | 0.207 | 0.131 | 0.745 | 0.0903 | 0.761 | 0.842 | 0.832 | 0.623
23 | GCTATTAGTTGAAAGGGCAATCGAATGATTCTCG | 0.568 | 0.562 | 0.189 | 0.633 | -0.254 | 2.34 | 2.44 | 4.24 | 2.01 | 4.26
